Our source for the growth inhibition values is PubChem BioAssay.

Where “and” joins values, the source holds several entries; their conditions need not be identical. Equal entries are not always repeated. Some compounds were tested as several samples or in several runs, with calls that do not always agree. Calls of active or inactive are those of the source.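 How the source made its calls: active means growth inhibition above 50% at the single 2 µM test dose, taken to imply half-maximal potency below 2 µM; inactive means the rest.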

A short description of this assay: antimalarial activity against Dd2 strain (AID 2302).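 Further: 0% = DMSO untreated growth and 100% = chloroquine plus artemisinin killed control.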 The note with it: P. falciparum Dd2 in RBCs, LDH growth readout, 72 h; at 2 µM; stronger effect = higher value.
On to `OC(CNc1ccnc(Nc2cccc(Cl)c2)n1)c1cccc(C(F)(F)F)c1` (stereo not given), for which the growth inhibition was 98% (active).
As for `CC1CN(Cc2cccc(-c3ccc(-c4nc5ccc(F)cc5[nH]4)cc3)c2)CC(C)O1` (stereo not given), the figure is 88% (active); as for `COc1cc(F)c2ncc(Cl)c([C@H](O)CN3CCC(NCc4cc5c(cn4)OCCO5)CC3)c2c1`, 49% (inactive).
As for `COc1ccc2nc(C)cc(NN=Cc3ccccc3Cl)c2c1`, the figure is 100% (active); as for `Cn1nccc1C(=O)NCCNCc1ccc(-c2ccc(-c3nc4ccc(C(F)(F)F)cc4[nH]3)cc2)cc1`, 99% (active).
As for `COc1ccccc1C1CCN(C2CCC(NC(=O)/C=C/c3cc(F)cc(F)c3)CC2)CC1` (stereo not given), the figure is 15% (inactive); as for `CN(C)CCCOc1ccc(CCCCc2ccc(Cl)cc2C(=O)c2ccccc2)cc1`, 8% (inactive); as for `O=C(C=Cc1ccc(C(=O)Nc2ccc(C3=NCCN3)cc2)cc1)Nc1ccc(C2=NCCN2)cc1`, 101% (active).
Regarding `Cc1ccc2nc(C)cc(NC(=O)Nc3ccc(N(C)C)cc3)c2c1`, the growth inhibition is 41% (inactive).
As for `CC(C)c1ccc(CN2CCCCC(NC(=O)c3cc(-c4ccccc4Cl)cs3)C2)cc1` (stereo not given), the figure is 64% (active).
As for `CCNc1cc(C(=O)N[C@@H](Cc2ccccc2)[C@H](O)CNCCc2ccccc2)cc(N2CCCC2=O)c1`, the figure is 46% (inactive).
In the case of `COc1cc(C(F)(F)F)c2cc(CNCCCNc3nc4ccccc4[nH]3)[nH]c2c1`, the growth inhibition is 0% (inactive).
As for `FC(F)(F)c1cccc(CNCCCCCNCc2ccc(Cl)cc2)c1`, the figure is 15% (inactive); as for `CC(=O)Nc1ccc(CN2Cc3ccc(NC(=O)Nc4ccc(Oc5ccccc5)cc4)cc3C2)s1`, 25% (inactive).
As for `COCc1cccc(-c2cc(-c3ccc(S(C)(=O)=O)cc3)cnc2N)c1`, the figure is 88% (active).
For `CCCCCCCCNc1c2ccc(Cl)cc2nc2ccc(OC)cc12`, the growth inhibition was 96% (active).
On to `Oc1ccc(Cl)cc1CN1CCCC(COC(c2ccc(F)cc2)c2ccc(F)cc2)C1` (stereo not given), for which the growth inhibition is 100% (active).
With `CN1CCN(Cc2ccc(-c3cc4nccc(Nc5ccc(Oc6ccccc6)cc5)c4cc3Cl)o2)CC1`, the growth inhibition was 99% (active).
As for `O=C(NCC1CCN(Cc2ccc(F)cc2)C1)c1cc(-c2cccc(C(F)(F)F)c2)cs1` (stereo not given), the figure is 18% (inactive).
For the compound `Cn1ccnc1S(=O)(=O)CCNCc1ccc(-c2ccc3ncnc(Nc4ccc(OCc5cccc(F)c5)c(Cl)c4)c3c2)o1`, the growth inhibition is 94% (active).
For `CCC(CC(NCCCCNC(=O)c1ccc(NC(=O)c2ccc(Cl)cc2)cc1)c1ccccc1)c1ccccc1OC` (stereo not given), the growth inhibition is 76% (active) and 56% (active).
As to `N#CC(c1ccc(Br)cc1)c1ccc2c(C(F)(F)F)cc(C(F)(F)F)nc2n1` (stereo not given), the growth inhibition is 98% (active).
As for `O=C(CCCCCNC(=O)c1ccc(O)c(-c2ccc(Cl)c(Cl)c2)c1)NCCN1CCCCC1`, the figure is 1% (inactive); as for `COc1ccc(NC(=O)N2CCN(CCCCCNC(=O)/C=C/c3ccc(C(F)(F)F)cc3)CC2)cc1Cl`, -5% (inactive); as for `O=C(Nc1ccc(Cn2ncc(N3CCCNCC3)c(Cl)c2=O)cc1)Nc1ccc(-c2ccccc2)cc1`, 41% (inactive) and 51% (active).
As for `O=C(NCCc1ccc(Cl)c(Cl)c1)c1ccc(CNC(=O)c2ccc(O)c(-c3ccc(Cl)c(Cl)c3)c2)cc1`, the figure is 3% (inactive); as for `CC(=O)N1N=C(c2ccc(Cl)cc2)Sc2c1nc(C1CCCCC1)n2C(C)=O`, 67% (active); as for `CN1CCCN(Cc2ccc(-c3cccc(NC(=O)c4ccc(F)cc4)c3)cc2)CC1`, 8% (inactive).
As for `NC(=O)COc1cccc2c1CCN(CCN1CCC(NC(=O)c3ccc(-c4ccc(Cl)cc4)cc3)CC1)C2`, the figure is 6% (inactive); as for `C=C[C@H]1CN(CCCCCCC)CC[C@H]1CCN(C)c1ccnc2ccc(OC)cc12`, 93% (active); as for `CC(C)(C)CN1C(=O)C(c2ccccc2)(c2ccccc2)N=C1N`, 94% (active).
As to `CN(C)CCOc1cc(NC(=O)Nc2ccc(-c3ccncc3)c(C(F)(F)F)c2)ccc1Cl`, the growth inhibition is 79% (active).
Take `Cc1cc(NCCC(=O)NCCc2ccccc2)nc(NCCc2ccc(F)cc2)n1`: the growth inhibition was 7% (inactive).
As for `C[C@H](Cc1ccc(C[C@@H](C)NCC(O)c2cc(Cl)c(N)c(Cl)c2)cc1)NCC(O)c1cc(Cl)c(N)c(Cl)c1` (stereo not given in full), the growth inhibition was 50% (active).
For `FC(F)(F)c1ccc2nccc(NN=Cc3ccc(Cl)cc3)c2c1`, the growth inhibition was 53% (active).
As to `Cc1cc(N[C@@H](Cc2ccccc2)C(=O)NC2CCCC2)nc(NCCc2cccs2)n1`, the growth inhibition was 14% (inactive).
As for `N#Cc1cccc(NC(=O)Nc2ccc(CC(=O)N3CCc4cc(Cl)c(N5CCN(C/C=C/c6ccccc6)CC5)cc43)cc2)c1`, the figure is 61% (active); as for `O=C(Nc1ccc(CN2CCN(S(=O)(=O)c3ccc(Cl)s3)CC2)cc1)c1cccs1`, 87% (active).
As for `CC(CCCCC(=O)Nc1ccc(C(F)(F)F)cc1)NCC(O)c1cccc(Cl)c1` (stereo not given), the figure is 92% (active); as for `COc1ccc(NC(=O)c2cc(-c3ccc(NC(C)=O)cc3)cnc2N)cc1`, 5% (inactive).
